According to PubChem BioAssay (Tox21):
Results filed as inconclusive are left out. Active and inactive are the calls of the source. Unless noted, calls follow the shape of the dose curve; as a rule, active = well fitted curve in the direction sought with a large enough effect in the repeat runs; inconclusive = weak or mixed curves; inactive = no such curve, though single readings can be large; an effect the other way counts as inactive or inconclusive.

Key:
[1] = qHTS assay to identify small molecule agonists of the RXR signaling pathway - cell viability counter screen (AID 1159529); also: nearly all actives have a fitted effect of over 50% in size; also: potency is read from the fitted curve at half-maximal effect;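 as to activity change, negative = cytotoxicity: HEK 293T cells carrying an RXR-alpha UAS beta-lactamase reporter; series mostly up to about 77 µM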
Procedure, shortened: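 In this parallel viability measure, GeneBLAzer RXR-alpha HEK 293T cells (2% charcoal-stripped FBS) were given a 5 hr preincubation, treated with compounds 16 hr at 37 C, and read by CellTiter-Glo luminescence.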

[2] = qHTS assay to identify small molecule antagonists of the retinoid acid receptor (RAR) signaling pathway - cell viability counter screen (AID 1159551); also: nearly all actives have a fitted effect of over 35% in size; also: potency is read from the fitted curve at half-maximal effect
Procedure, shortened: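 Luminescent ATP quantitation (CellTiter-Glo) gave cell viability in C3RL4 cells exposed to test chemicals for 6 h at 37 C alongside 1 uM final retinol.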

[3] = qHTS assay to identify small molecule antagonists of the retinoic acid receptor (RAR) signaling pathway (AID 1159552; also: nearly all actives have a fitted effect of over 50% in size; also: potency is read from the fitted curve at half-maximal effect)
Procedure, shortened: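 C3RL4 RARE-luc cells, overnight plating; retinol 1 uM final added right after compound; 6 hr 37 C; luciferase read at 30 min RT.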

[4] = qHTS assay to identify small molecule antagonists of the estrogen related receptor (ERR) signaling pathway from Tox21 library - cell viability counter screen (AID 1224834); also: nearly all actives have a fitted effect of over 30% in size; also: potency is read from the fitted curve at half-maximal effect
Procedure, shortened: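 Fluorescence from CellTiter-Fluor gives the viability read-out, taken 30 min after reagent addition. Before that, ERR cells seeded 6 h earlier were incubated with compounds for 17.5 h at 37 C.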

[5] = qHTS assay to identify small molecule agonists of the constitutive androstane receptor (CAR) signaling pathway - cell viability counter screen (AID 1224836); also: nearly all actives have a fitted effect of over 45% in size; also: potency is read from the fitted curve at half-maximal effect; as to viability change, negative = cytotoxic: series mostly up to about 92 µM
Procedure, shortened: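 Using CellTiter-Fluor, viability of HepG2 cells harbouring hCAR and CYP2B6-2.2kb was measured following 23 h incubation with a 15-concentration compound series plus PK11195 (0.75 uM final).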

[6] = qHTS assay to identify small molecule antagonists of the constitutive androstane receptor (CAR) signaling pathway - cell viability counter screen (AID 1224837); also: nearly all actives have a fitted effect of over 45% in size; also: potency is read from the fitted curve at half-maximal effect; as to activity change, negative = cytotoxicity: series mostly up to about 92 µM
Procedure, shortened: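 HepG2-CYP2B6-hCAR cells, 2500/well, 4 hr pre-incubation; compound titration, 15 conc.; CITCO 50 nM final; 23 hr, 37 C/5% CO2; CellTiter-Fluor, fluorescence intensity.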

[7] = qHTS assay to identify small molecule antagonists of the estrogen related receptor signaling pathway with the pleiotropic PPARgamma coactivator (PGC) from Tox21 10K library - cell viability counter screen (AID 1224840; active = well fitted cell-killing curve with a large enough effect in the repeat runs, not every such curve was filed as active; also: nearly all actives have a fitted effect of over 40% in size; also: potency is read from the fitted curve at half-maximal effect)
Procedure, shortened: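 PGC/ERR cells, 2,000/well; 6 h pre-incubation 37 C/5% CO2; cpd in DMSO via pin tool; 17.5 h 37 C; CellTiter-Fluor, 30 min; fluorescence.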

[8] = target: Thyrotropin receptor (Homo sapiens) (UniProt P16473); test: qHTS assay to identify small molecule agonists of the thyroid stimulating hormone receptor (TSHR) signaling pathway (AID 1224843; calls by dose curve; also: nearly all actives have a fitted effect of over 45% in size; also: potency is read from the fitted curve at half-maximal effect)
Procedure, shortened: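 Steps: seed 800 TSHR-HEK293 cells per well; add test compound and hold 30 min at ambient temperature; dispense cAMP-d2 then anti-cAMP cryptate; incubate 1 h at ambient; measure fluorescence intensity.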

[9] = target: Luciferin 4-monooxygenase (Photinus pyralis) (UniProt P08659); test: qHTS assay to identify small molecule inhibitors of firefly luciferase (AID 1224835); also: nearly all actives have a fitted effect of over 25% in size; also: potency is read from the fitted curve at half-maximal effect; as to activity change, negative = inhibition: series mostly up to about 120 µM
Procedure, shortened: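 Biochemical qHTS: compounds run as interplate titrations against purified firefly enzyme, with D-luciferin and ATP each at its KM concentration. Light output recorded by CCD imaging.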

[10] = target: Nuclear receptor subfamily 1 group I member 3 (Homo sapiens) (UniProt Q14994); test: qHTS assay to identify small molecule antagonists of the constitutive androstane receptor (CAR) signaling pathway (AID 1224838);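 also: HepG2 cells stably expressing hCAR with CYP2B6 luciferase reporter stimulated by CITCO; nearly all actives have a fitted effect of over 40% in size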; also: potency is read from the fitted curve at half-maximal effect
Procedure, shortened: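 HepG2-CYP2B6-hCAR cells; 4 h pre-incubation; cpd (15 conc) + CITCO 50 nM final; 24 h, 37 C/5% CO2; ONE-Glo, luminescence.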

[11] = target: Nuclear receptor subfamily 1 group I member 3 (Homo sapiens) (UniProt Q14994); test: qHTS assay to identify small molecule agonists of the constitutive androstane receptor (CAR) signaling pathway (AID 1224839);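 also: HepG2 cells stably carrying human CAR and a CYP2B6 luciferase reporter; series mostly up to about 92 µM; nearly all actives have a fitted effect of over 15% in size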
Procedure, shortened: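 Double-stable HepG2 cells (hCAR, CYP2B6-2.2kb) seeded 4 h before compound addition. Exposure 24 h with 0.75 uM PK11195 final. Luciferase detected by ONE-Glo.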

[12] = qHTS assay to identify small molecule antagonists of the estrogen related receptor signaling pathway with the pleiotropic PPARgamma coactivator (PGC) from Tox21 10K library (AID 1224841; call rule not given here; also: actives are mostly falling curves and most rising ones were filed inactive; nearly all actives have a fitted effect of over 50% in size; also: potency is read from the fitted curve at half-maximal effect; as to activity, negative = inhibition: series mostly up to about 92 µM)
Procedure, shortened: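 PGC/ERR cell line, 2,000 cells/well; 6 h pre-incubation 37 C/5% CO2; compounds (DMSO) pinned in; 18 h, 37 C; One-Glo, 30 min RT; luminescence.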

[13] = qHTS assay to identify small molecule agonists of the estrogen related receptor signaling pathway with the pleiotropic PPARgamma coactivator (PGC) from Tox21 10K library (AID 1224842); also: nearly all actives have a fitted effect of over 15% in size
Procedure, shortened: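 PGC/ERR reporter cell line, 2,000 cells per well, incubated 6 h at 37 C before 23 nL compound in DMSO was added. After 18 h at 37 C, One-Glo luminescence read following 30 min at room temperature.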

[14] = qHTS assay to identify small molecule agonists of the estrogen related receptor (ERR) signaling pathway (AID 1224820)
Procedure, shortened: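 ERR reporter cells (NTP line) plated 2,000/well, incubated 6 h at 37 C/5% CO2, then pinned with compounds in DMSO and held 18 h at 37 C. One-Glo added; luminescence read after 30 min at room temperature.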

[15] = qHTS assay to identify small molecule agonists of the estrogen related receptor signaling pathway with the pleiotropic PPARgamma coactivator (PGC) (AID 1224823)
Procedure, shortened: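 PGC/ERR reporter cells were seeded, rested 6 h at 37 C/5% CO2, then exposed to compounds in DMSO by pin transfer for 18 h at 37 C. Luciferase activity was read as luminescence after One-Glo reagent and 30 min at room temperature.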

[16] = qHTS assay to identify small molecule agonists of the retinoic acid receptor (RAR) signaling pathway (AID 1159553)
Procedure, shortened: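 Luminescence from a RARE-driven luciferase reporter in C3RL4 cells served as the read-out, measured after 30 min with detection reagent at room temperature. Compounds in DMSO were applied for 6 hr at 37 C following overnight seeding.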

[17] = qHTS assay to identify small molecule antagonists of the estrogen related receptor (ERR) signaling pathway - cell viability counter screen (AID 1224818);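 also: series mostly up to about 46 µM; viability measured after 17.5 h of compound exposure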
Procedure, shortened: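 Multiplexed counter screen to separate cytotoxic compounds from true ERR modulators. ERR cells received DMSO-dissolved compounds after a 6 h pre-incubation, were exposed 17.5 h at 37 C, then assayed with CellTiter-Fluor fluorescence.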
% is scaled to controls: 0 for no effect and ±100 for the full control effect.

Chain of Nuclear receptor subfamily 1 group I member 3 (Homo sapiens) (Q14994 whole entry, looked up): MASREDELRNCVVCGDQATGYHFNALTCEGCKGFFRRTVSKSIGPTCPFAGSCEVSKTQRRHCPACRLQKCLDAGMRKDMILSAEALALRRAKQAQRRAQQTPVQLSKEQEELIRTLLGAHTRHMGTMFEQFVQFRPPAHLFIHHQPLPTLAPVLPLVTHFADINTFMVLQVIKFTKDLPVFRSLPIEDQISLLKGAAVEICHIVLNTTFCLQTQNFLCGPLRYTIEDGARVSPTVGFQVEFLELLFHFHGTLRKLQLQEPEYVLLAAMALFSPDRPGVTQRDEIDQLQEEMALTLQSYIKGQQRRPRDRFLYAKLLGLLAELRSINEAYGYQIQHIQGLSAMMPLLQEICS
Chain of Luciferin 4-monooxygenase (Photinus pyralis) (P08659 whole entry, looked up): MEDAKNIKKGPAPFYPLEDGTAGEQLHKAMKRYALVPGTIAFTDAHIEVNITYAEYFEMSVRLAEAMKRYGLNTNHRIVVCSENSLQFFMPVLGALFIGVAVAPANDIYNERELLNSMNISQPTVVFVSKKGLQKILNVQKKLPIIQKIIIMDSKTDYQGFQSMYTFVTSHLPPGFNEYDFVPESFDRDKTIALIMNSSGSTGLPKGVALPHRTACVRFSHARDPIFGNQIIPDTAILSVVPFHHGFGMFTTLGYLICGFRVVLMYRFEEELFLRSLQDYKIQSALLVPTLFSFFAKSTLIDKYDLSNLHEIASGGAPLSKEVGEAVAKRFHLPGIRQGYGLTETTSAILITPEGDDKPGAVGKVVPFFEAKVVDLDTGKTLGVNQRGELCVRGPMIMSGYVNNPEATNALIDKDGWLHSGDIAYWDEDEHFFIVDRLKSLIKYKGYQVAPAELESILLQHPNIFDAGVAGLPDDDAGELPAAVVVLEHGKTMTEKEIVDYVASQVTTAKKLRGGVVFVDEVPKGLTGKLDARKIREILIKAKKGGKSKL
Chain of Thyrotropin receptor (Homo sapiens) (P16473 whole entry, looked up): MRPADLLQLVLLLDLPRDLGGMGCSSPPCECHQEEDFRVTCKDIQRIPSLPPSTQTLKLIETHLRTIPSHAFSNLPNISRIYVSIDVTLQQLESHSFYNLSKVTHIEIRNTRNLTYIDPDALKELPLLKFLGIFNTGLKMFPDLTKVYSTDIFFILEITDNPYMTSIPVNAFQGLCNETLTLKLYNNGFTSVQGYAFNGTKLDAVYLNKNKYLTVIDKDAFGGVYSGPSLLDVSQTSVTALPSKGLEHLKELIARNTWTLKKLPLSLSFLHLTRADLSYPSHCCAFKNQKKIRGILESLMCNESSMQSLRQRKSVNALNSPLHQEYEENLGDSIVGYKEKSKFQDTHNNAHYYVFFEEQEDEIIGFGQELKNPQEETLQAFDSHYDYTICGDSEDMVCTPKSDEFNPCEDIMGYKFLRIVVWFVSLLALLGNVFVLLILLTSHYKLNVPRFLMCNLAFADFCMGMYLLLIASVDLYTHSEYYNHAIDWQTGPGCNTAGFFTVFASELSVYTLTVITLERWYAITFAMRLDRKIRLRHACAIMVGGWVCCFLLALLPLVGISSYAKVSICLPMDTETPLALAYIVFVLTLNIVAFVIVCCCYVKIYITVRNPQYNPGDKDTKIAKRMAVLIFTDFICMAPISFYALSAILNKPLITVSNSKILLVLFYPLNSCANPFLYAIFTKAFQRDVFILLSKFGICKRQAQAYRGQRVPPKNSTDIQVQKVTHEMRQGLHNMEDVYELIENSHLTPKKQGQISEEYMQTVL

C[C@@H](Oc1ccc(Cl)cc1Cl)C(=O)O
inactive: Potency [1] | Potency [2] | Potency [3] | Potency [4] | Potency [5] | Potency [6] | Potency [7] | Potency [8]

Brc1c(Br)c(Br)c(Oc2c(Br)c(Br)c(Br)c(Br)c2Br)c(Br)c1Br
inactive: activity change, negative = cytotoxicity [1] 2.64% [at 15.8 µM] | activity change, negative = cytotoxicity [2] 2.15% [at 19 µM] | activity, negative = inhibition [3] -8.07% [at 19 µM] | activity change, negative = inhibition [9] 1.46% [at 23.6 µM] | activity change, negative = cytotoxicity [6] 5.53% [at 19 µM] | activity, negative = inhibition [10] -4.8% [at 19 µM] | activation [11] -0.206% [at 19 µM] | viability change, negative = cytotoxic [7] 10.1% [at 19 µM] | activity, negative = inhibition [12] 39.4% [at 19 µM] | activation [13] 1.27% [at 19 µM] | activation [8] -5.88% [at 19 µM]

O=c1ssc(Cl)c1Cl
active: Potency [2] 68.6 µM | Potency [3] 61.1 µM | Potency [9] 17.8 µM | Potency [5] 61.1 µM | Potency [6] 54.5 µM | Potency [10] 54.5 µM
inactive: Potency [1] | Potency [11] | Potency [13]

CCCN(CCC)c1c([N+](=O)[O-])cc(S(N)(=O)=O)cc1[N+](=O)[O-]
active: Potency [1] 43.6 µM | Potency [2] 58.1 µM | Potency [4] 46.2 µM | Potency [5] 65.2 µM | Potency [6] 65.2 µM | Potency [7] 36.7 µM | Potency [12] 65.2 µM | Potency [8] 5.18 µM
inactive: outcome [14] | outcome [15] | Potency [9] | Potency [13]

NC(=O)CCl
inactive: Potency [1] | Potency [2] | Potency [3] | Potency [9] | Potency [6] | Potency [10] | Potency [11] | Potency [7] | Potency [8]

Cc1cc(C)cc(OP(=O)(Oc2cc(C)cc(C)c2)Oc2cc(C)cc(C)c2)c1
inactive: Potency [1] | Potency [2] | Potency [16] | Potency [4] | Potency [9] | Potency [5] | Potency [6] | Potency [7] | Potency [12] | Potency [13] | Potency [8]

CCOP(=O)(NC(C)C)Oc1ccc(SC)c(C)c1 (configuration not stated)
inactive: Potency [1] | Potency [2] | Potency [16] | outcome [17]

CC(Cc1ccc(C(C)(C)C)cc1)CN1C[C@@H](C)O[C@@H](C)C1 (some centres not stated)
inactive: Potency [1] | Potency [2] | Potency [4] | Potency [9] | Potency [5] | Potency [6] | Potency [10] | Potency [11] | Potency [7] | Potency [12] | Potency [13]

BrCC(Br)c1ccccc1 (configuration not stated)
inactive: Potency [1] | Potency [2] | Potency [3] | Potency [4] | Potency [6] | Potency [7] | Potency [8]

CCOCn1c(-c2ccc(Cl)cc2)c(C#N)c(Br)c1C(F)(F)F
inactive: Potency [2] | Potency [16] | Potency [9] | Potency [11]
active: Potency [1] 19.5 µM | Potency [4] 4.86 µM | Potency [5] 4.33 µM | Potency [6] 4.33 µM | Potency [10] 4.86 µM | Potency [7] 5.45 µM
